This is one part of a sample in which hits are shown more often than they occur.
AmpC inh detg = AmpC beta-lactamase inhibition with detergent present. AmpC hydrolysis of nitrocefin, absorbance 480 nm, 0.01% Triton. actives 0.041% (n = 370,000). Potency, µM (highest dose often 114 µM), most hits filed as inhibitors. AID 485294; further: nearly all actives have a fitted effect of over 25% in size
Target sequence (P00811 whole entry, looked up): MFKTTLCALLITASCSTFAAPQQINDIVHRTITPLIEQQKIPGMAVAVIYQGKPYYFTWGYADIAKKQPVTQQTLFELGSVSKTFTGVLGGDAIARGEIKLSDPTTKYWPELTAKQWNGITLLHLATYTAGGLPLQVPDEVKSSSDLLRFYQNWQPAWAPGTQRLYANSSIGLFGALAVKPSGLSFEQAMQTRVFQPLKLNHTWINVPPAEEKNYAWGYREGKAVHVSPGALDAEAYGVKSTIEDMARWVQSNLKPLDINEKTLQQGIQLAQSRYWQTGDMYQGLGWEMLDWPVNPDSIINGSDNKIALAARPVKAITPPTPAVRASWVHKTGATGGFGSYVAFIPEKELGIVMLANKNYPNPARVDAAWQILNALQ
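AmpC (5.3 nM in the dispensed reagent) in 20 mM phosphate pH 7.0 with 0.01% (detergent screen) or 0.0001% Triton X-100 was preincubated with compounds for 15 min at room temperature. Nitrocefin was then added from an 800 uM solution, and hydrolysis was followed at 480 nm.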
AMA1 RON2 block = AMA1-RON2 (P. falciparum) interaction inhibition; actives 0.2% (n = 360,000); AID 720542; AlphaScreen AMA1-biotinylated RON2 peptide binding; Potency, µM (titrated, usually from 58.2 µM), hits mostly inhibitors; further: nearly all actives have a fitted effect of over 45% in size
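AMA1 (3D7) with his tag at 25 nM final met compounds first, then biotinylated RON2 peptide at 25 nM; detection used donor plus acceptor beads, 10 µg/mL apiece, read by AlphaScreen after 30 min at room temperature.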
Cycloheximide cs = counter-screen hit for Shiga toxin inhibitors, cycloheximide; max response, %; AID 2314; actives 12% (n = 300,000); cell reporter, cycloheximide protein synthesis inhibition counterscreen; in the data active means max response mostly above about 13%, no sharp cut-off; inactive means mostly below about 14%; further: read at 38.3 µM for the half of the compounds with a filed dose
SARS PLP yeast = SARS-CoV PLP inhibition in yeast | S. cerevisiae expressing SARS-CoV PLpro, growth rescue | Potency, µM (doses to about 32.9 µM), most hits filed as activators | actives 0.19% (n = 330,000) | AID 485353; calls by dose curve; further: nearly all actives have a fitted effect of over 55% in size
AmpC no deterg = blocks E. coli AmpC beta-lactamase in detergent-free assay | Potency, µM (top dose mostly 57.1 µM), hits mostly inhibitors | AmpC nitrocefin hydrolysis, absorbance 480 nm, 0.0001% Triton | actives 0.52% (n = 330,000) | P00811; further: nearly all actives have a fitted effect of over 20% in size
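20 mM phosphate pH 7.0 + 0.01% (detergent screen) or 0.0001% Triton X-100; 5.3 nM AmpC reagent; cpd preinc 15 min RT; nitrocefin (800 uM stock) to start; A480 q20 s × 4 min; Activity was normalised to no-enzyme and no-compound control wells.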
Shiga inhibitor = blocks Shiga toxin action in Vero cells; Vero cells, Shiga toxin protein synthesis inhibition reporter; inhibition, % at 38.7 µM; actives 9.2% (n = 290,000); AID 2315; in the data active means inhibition mostly above about 28%, no sharp cut-off; inactive means mostly below about 43%
Hits are given with their value. Unless noted, the call rests on the fitted dose curve; in most records, active means well fitted curve in the direction sought with a large enough effect; inconclusive means small, poorly fitted or top-dose-only effect, or another doubt; inactive means no such curve, though single readings can be large; an effect the other way counts as inactive or inconclusive.

How did CCN1CCN(C2=C(NS(=O)(=O)c3ccccc3)C(=O)c3ccccc3C2=O)CC1 do in these assays?
AmpC inh detg: inactive; AMA1 RON2 block: inactive; Cycloheximide cs: 12; SARS PLP yeast: inactive; AmpC no deterg: inactive; Shiga inhibitor: inactive

How did Oc1cccc(/C=N/Nc2ccc(Cl)nn2)c1 do in these assays?
AmpC inh detg: inactive; AMA1 RON2 block: inactive; Cycloheximide cs: 41.6; SARS PLP yeast: inactive; AmpC no deterg: inactive; Shiga inhibitor: 68.1

What do the screens show for `C[C@H](CO)N1C[C@H](C)[C@@H](CN(C)C(=O)NC2CCCCC2)Oc2ccc(NS(=O)(=O)c3cn(C)cn3)cc2C1=O`?
AMA1 RON2 block: inactive; SARS PLP yeast: inactive; AmpC no deterg: inactive

What do the screens show for `C/C(CC(=O)Nc1ccccn1)=N\NC(=O)C(=O)Nc1ccccc1C`?
AmpC inh detg: inactive; AMA1 RON2 block: inactive; Cycloheximide cs: inactive; SARS PLP yeast: inactive; AmpC no deterg: inactive; Shiga inhibitor: inactive

Results for O=C(CSc1nnc(-c2cnccn2)n1Cc1ccco1)c1ccc2ccccc2c1 ?
AmpC inh detg: inconclusive; AMA1 RON2 block: inactive; Cycloheximide cs: inactive; SARS PLP yeast: inactive; AmpC no deterg: inactive; Shiga inhibitor: inactive

How did Cc1cc(C)c2oc(C(=O)Nc3nnc(C(C)C)s3)cc(=O)c2c1 do in these assays?
AmpC inh detg: inconclusive; AMA1 RON2 block: inactive; Cycloheximide cs: inactive; SARS PLP yeast: inactive; AmpC no deterg: inactive; Shiga inhibitor: inactive

How did N#CC1=C(N)Oc2c(oc(CO)cc2=O)C1c1ccccc1[N+](=O)[O-] (centres undefined) do in these assays?
AmpC inh detg: inactive; AMA1 RON2 block: inactive; Cycloheximide cs: inactive; SARS PLP yeast: inactive; AmpC no deterg: inactive; Shiga inhibitor: inactive

Results for O=[N+]([O-])c1ccc(SCCc2ccccn2)cc1 ?
AmpC inh detg: inactive; AMA1 RON2 block: inactive; Cycloheximide cs: 20.8; SARS PLP yeast: inactive; AmpC no deterg: inactive; Shiga inhibitor: 50.3

Results for COc1ccc(C2=NN(c3ccccc3)C(c3ccc(OC)c(OC)c3)C2)cc1 (centres undefined) ?
AmpC inh detg: inactive; AMA1 RON2 block: inactive; Cycloheximide cs: 20; SARS PLP yeast: inactive; AmpC no deterg: inactive; Shiga inhibitor: 46

What do the screens show for `Cc1ccccc1C(=O)N/N=C/c1ccccn1`?
AmpC inh detg: inactive; AMA1 RON2 block: inactive; Cycloheximide cs: 52; SARS PLP yeast: inactive; AmpC no deterg: inactive; Shiga inhibitor: 68

How did Cc1cc(C)c(NC(=O)CSc2nnc(-c3ccccn3)n2N)c(Cl)c1 do in these assays?
AmpC inh detg: inactive; AMA1 RON2 block: 18µM; Cycloheximide cs: inactive; SARS PLP yeast: inactive; AmpC no deterg: inactive; Shiga inhibitor: inactive

What do the screens show for `COc1ccc(CSc2ncnc3sccc23)cc1F`?
AmpC inh detg: inactive; AMA1 RON2 block: inactive; Cycloheximide cs: inactive; SARS PLP yeast: inactive; AmpC no deterg: inactive; Shiga inhibitor: 55

How did O=C(Nc1cc(C(F)(F)F)ccc1Cl)C(Sc1cccc[n+]1[O-])c1ccccc1 (centres undefined) do in these assays?
AmpC inh detg: inactive; AMA1 RON2 block: inactive; Cycloheximide cs: inactive; SARS PLP yeast: inconclusive; AmpC no deterg: inactive; Shiga inhibitor: inactive

How did CCOc1ccc(-n2nc3ccc(NC(=O)COc4ccccc4C)cc3n2)cc1 do in these assays?
AmpC inh detg: inactive

Results for C/C(N)=C(/C#N)C(=O)CSc1nnc(-c2ccc(OC(F)F)cc2)o1 ?
AmpC inh detg: inactive; AMA1 RON2 block: inactive; Cycloheximide cs: 35; SARS PLP yeast: inactive; AmpC no deterg: inactive; Shiga inhibitor: 99

What do the screens show for `Cc1nn(-c2ccccc2)c(C)c1/C=N/NC(=O)c1cc(-c2cccc3ccccc23)n[nH]1`?
AmpC inh detg: inactive; AMA1 RON2 block: inactive; Cycloheximide cs: inactive; SARS PLP yeast: inactive; AmpC no deterg: inactive; Shiga inhibitor: inactive

Results for COc1ccccc1NC(=O)Cc1c(F)cccc1Cl ?
AmpC inh detg: inactive; AMA1 RON2 block: inactive; Cycloheximide cs: inactive; SARS PLP yeast: inactive; AmpC no deterg: inactive; Shiga inhibitor: inactive

Results for CCCCCCCCO ?
AmpC inh detg: inactive; AMA1 RON2 block: inactive; SARS PLP yeast: inactive; AmpC no deterg: inactive

Results for COc1cccc(CNc2ccccn2)c1O ?
AmpC inh detg: inconclusive; AMA1 RON2 block: inactive; Cycloheximide cs: 34; SARS PLP yeast: inactive; AmpC no deterg: inactive

What do the screens show for `O=C(O)c1cc(/C=N\O)ccc1OCc1ccccc1`?
AmpC inh detg: inactive; AMA1 RON2 block: inactive; Cycloheximide cs: inactive; SARS PLP yeast: inactive; AmpC no deterg: inactive; Shiga inhibitor: inactive

How did COCC(C)NC(=O)c1cc(-c2ccc(O)cc2)on1 (centres undefined) do in these assays?
AmpC inh detg: inactive; AMA1 RON2 block: inactive; Cycloheximide cs: 35.9; SARS PLP yeast: inconclusive; AmpC no deterg: inactive; Shiga inhibitor: inactive

What do the screens show for `CC(C)c1ccc(CN2CCN(S(=O)(=O)c3ccc(Cl)s3)CC2)cc1`?
AmpC inh detg: inactive; AMA1 RON2 block: inactive; SARS PLP yeast: inactive; AmpC no deterg: inactive

What do the screens show for `COc1cc(C(=O)NNC(=O)CSc2nnc3ccccn23)cc(OC)c1OC`?
AmpC inh detg: inactive; AMA1 RON2 block: inactive; SARS PLP yeast: inactive; AmpC no deterg: inactive

How did CCc1ccc2[nH]c(C(=O)Nc3ccc4c(c3)OCO4)cc2c1 do in these assays?
AmpC inh detg: inactive; AMA1 RON2 block: inactive; Cycloheximide cs: 19.3; SARS PLP yeast: inactive; AmpC no deterg: inactive; Shiga inhibitor: inactive

Results for N#Cc1ccsc1NC(=O)CSc1ncn[nH]1 ?
AmpC inh detg: inactive; AMA1 RON2 block: inactive; Cycloheximide cs: inactive; SARS PLP yeast: inactive; AmpC no deterg: inactive; Shiga inhibitor: inactive

How did CC(C)c1cc(=O)n2c(nc3ccccc32)[nH]1 do in these assays?
AmpC inh detg: inactive; AMA1 RON2 block: inactive; Cycloheximide cs: 13; SARS PLP yeast: inactive; AmpC no deterg: inactive; Shiga inhibitor: inactive

How did CS(=O)(=O)N(CC(N)=O)c1ccc(F)c(Cl)c1 do in these assays?
AmpC inh detg: inactive; AMA1 RON2 block: inactive; Cycloheximide cs: inactive; SARS PLP yeast: inactive; AmpC no deterg: 0.32µM; Shiga inhibitor: inactive

Results for CCc1nc2c(oc3ccccc32)c(=O)[nH]1 ?
AmpC inh detg: inactive; AMA1 RON2 block: inactive; Cycloheximide cs: 22; SARS PLP yeast: inactive; AmpC no deterg: inactive; Shiga inhibitor: inactive

Results for COc1ccc(/C=N\NC(=O)CNC(=O)C(c2ccccc2)c2ccccc2)cc1[N+](=O)[O-] ?
AmpC inh detg: inactive; AMA1 RON2 block: inactive; Cycloheximide cs: inactive; SARS PLP yeast: inactive; AmpC no deterg: 3.98µM; Shiga inhibitor: inactive

What do the screens show for `COc1ccc(NC(=S)Nn2cnnc2)c(OC)c1`?
AmpC inh detg: inactive; AMA1 RON2 block: inactive; Cycloheximide cs: inactive; SARS PLP yeast: inactive; AmpC no deterg: inactive; Shiga inhibitor: inactive
